Experimental data as given in PubChem BioAssay (NCI).
This is part of a sample that, as a whole, favours compounds with a hit. Of some 83,000 tested, about 20% had one in any assay.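 In brief: 96-well plates, 48 h treatment, single concentration, percent growth endpoint.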 Unmarked numbers belong to inactive results. Calls of active or inactive are those of the source. How the source made its calls: active means growth percent below 10; inactive means the rest.

Columns and labels:
Assay in all cases: NCI-60 one-dose screen, 48 h (100 = growth as untreated, 0 = no growth, -100 = all killed)
Conditions in all cases: 10 µM unless noted
HCT-15 colon = test system: HCT-15 colon
HT29 colon = test system: HT29 colon
SNB-75 CNS = test system: SNB-75 CNS
SNB-19 CNS = test system: SNB-19 CNS
U251 CNS = test system: U251 CNS
PC-3 prostate = test system: PC-3 prostate
UACC-62 melanoma = test system: UACC-62 melanoma
LOX IMVI melanoma = test system: LOX IMVI melanoma
SK-MEL-28 melanoma = test system: SK-MEL-28 melanoma
SK-MEL-2 melanoma = test system: SK-MEL-2 melanoma
SN12C renal = test system: SN12C renal
UO-31 renal = test system: UO-31 renal
ACHN renal = test system: ACHN renal
CAKI-1 renal = test system: CAKI-1 renal
A498 renal = test system: A498 renal
CCRF-CEM leukemia = test system: CCRF-CEM leukemia
MOLT-4 leukemia = test system: MOLT-4 leukemia
EKVX NSCLC = test system: EKVX NSCLC
TK-10 renal = test system: TK-10 renal
SK-MEL-5 melanoma = test system: SK-MEL-5 melanoma

Row | SMILES | growth (HCT-15 colon) | growth (HT29 colon) | growth (SNB-75 CNS) | growth (SNB-19 CNS) | growth (U251 CNS) | growth (PC-3 prostate) | growth (UACC-62 melanoma) | growth (LOX IMVI melanoma) | growth (SK-MEL-28 melanoma) | growth (SK-MEL-2 melanoma) | growth (SN12C renal) | growth (UO-31 renal) | growth (ACHN renal) | growth (CAKI-1 renal) | growth (A498 renal) | growth (CCRF-CEM leukemia) | growth (MOLT-4 leukemia) | growth (EKVX NSCLC) [%] | growth (TK-10 renal) | growth (SK-MEL-5 melanoma) [%]
1 | C[C@@H](Oc1cc(-c2cnn(C3CC4(CCNCC4)C3)c2)cnc1N)c1c(F)ccc(Cl)c1Cl | 1.76% (active) | -56.6% (active) | -3.45% (active) | 61.6% | 12.1% | 6.2% (active) | -88.1% (active) | -85.8% (active) | -83.4% (active) | -65.5% (active) | 22% | 13.8% | 28.2% | 60.9% | -6.38% (active) | -19.6% (active) | -33% (active) |  |  | 
2 | C[C@@H](Oc1cc(-c2cnn(C3CC4(CNC4)C3)c2)cnc1N)c1c(Cl)ccc(F)c1Cl | 35.4% | -11.9% (active) | 25.1% | 96.7% | 61.8% | 24.7% | 53% | 11.5% | 58.9% | 32.6% | 22.9% | 51.5% | 48.6% | 65.7% | 24% | 24% | 0.522% (active) |  |  | 
3 | Cn1c2ccccc2c2nn(C(=O)c3ccccc3)c(=O)nc21 | 101% | 105% | 105% | 99% | 112% | 92.4% | 105% | 99.3% |  | 113% | 102% | 73.4% | 105% | 103% | 108% | 96.9% | 104% |  |  | 
4 | COc1cc(NC(=O)COc2ccccc2)c(C(N)=O)cc1OC | 30.1% | 1.53% (active) | 17.9% | 56% | 17.8% | 30.7% | 51.9% | 59.1% | 70.1% | 9.86% (active) | 44.7% | 51.3% | 54.9% | 37.1% | 4.84% (active) | 6.33% (active) |  |  |  | 
5 | C=CC(=O)N1CC2(CCC(n3nc(-c4ccc(Oc5ccccc5)cc4)c4c(N)ncnc43)CC2)C1 | -60.5% (active) | -60.3% (active) | -69.5% (active) | -0.912% (active) | -73.8% (active) | -19.6% (active) | -90.7% (active) | -65% (active) | -67.9% (active) | -89.7% (active) | -10.7% (active) | -63.7% (active) | -83.6% (active) | -75.1% (active) | -93.2% (active) | -6.08% (active) | -28.2% (active) |  |  | 
6 | COc1ccc(OC)c(C2C(C#N)=C(N)Oc3cc(O)ccc32)c1 (stereo not drawn) | 94.4% | 95.4% | 91.5% | 102% | 99% | 95.5% | 91.9% | 100% | 103% | 96.5% | 98% | 81.7% | 94.4% | 73.5% | 92.2% | 88.2% | 88.2% | 88.7 | 91.1% | 
7 | Oc1cccc(Nc2nc(-c3ccccn3)cs2)c1 | 78.3% | 112% | 94.3% | 98.8% | 101% | 94.5% |  | 93.9% | 111% |  | 97.8% | 73.1% | 102% | 111% |  |  | 85.2% |  | 111% | 91.1
8 | COc1cccc(C2CC(=O)Nc3cc4c(cc32)CCC4)c1OC (stereo not drawn) | 36.4% | 9.41% (active) | 35.3% | 80.8% | 42.4% | 69.3% | 52.1% | 59.6% | 68.9% | 36.5% | 77.2% | 59.7% | 82.3% | 40.8% | 62.9% | 3.82% (active) | 14.8% | 72.5 | 70.1% | 
9 | CC1(C)CC(=O)C2=C(C1)Nc1cc3c(cc1C2c1ccc(F)cc1)OCO3 (stereo not drawn) | 93.9% | 93.2% | 77.3% | 96.5% | 90.6% | 93.5% | 98.7% | 99.1% | 92.6% | 91.3% | 106% | 74% | 98.6% | 96.4% | 82% | 86.4% | 83.1% | 92.3 | 99.4% | 
10 | COc1ccc(OC2=C(C#N)C(=N)N3c4ccccc4Sc4ccccc4C3N2)cc1 (stereo not drawn) | 105% | 119% | 69% | 97.8% | 105% | 88.9% | 69.6% | 87.4% | 76.4% | 130% | 94.3% | 59.5% | 83.3% |  |  | 80.9% | 139% |  | 120% | 
11 | Cc1ccc(C(=O)Nc2ccccc2N)cc1 | 88% | 79.4% | 82.8% | 81.9% | 74.8% | 70.9% | 52.1% | 89.5% |  | 57.5% | 64% | 37.4% | 87.7% | 93.7% | 54.9% | 4.67% (active) | 30.9% |  |  | 
12 | NC(=O)c1cc(I)ccc1NC(=O)COc1ccc(Cl)cc1Cl | 62.8% | 85.1% | 113% | 98.7% | 89.5% | 86.4% | 83.1% | 93.3% | 99.3% |  | 103% | 83.3% | 99% | 88.8% | 73.9% | 81.6% | 80.5% |  |  | 
13 | COc1cc2nc(N3CCC[C@H](NC4=CC(=O)c5ccccc5C4=O)C3)nc(N)c2cc1OC | -63.5% (active) | -69.1% (active) | -83.5% (active) | -74.7% (active) | -90.2% (active) | 54.5% | -87.9% (active) | -82.9% (active) | -85.2% (active) | 111% | 65.4% |  | -100% (active) | -56.6% (active) | 93% | -23.5% (active) | -41.3% (active) |  | -72.6% (active) | 
14 | NC(=O)c1cc(I)ccc1NC(=O)COc1ccccc1 | 20.1% | 7.08% (active) | 30.8% | 43.1% | 13.5% | 43.4% | 46% | 52.1% | 57.7% | 34.5% | 37.4% | 52.7% | 43.8% | 55.1% | 4.14% (active) | 4.81% (active) | 4.74% (active) |  |  | 
15 | COc1ccc(Nc2[nH]n(C3=Nc4ccccc4Sc4ccccc43)c(=O)c2C#N)cc1 | 49.3% | 68.7% | 67.3% | 73.5% | 67% | 41.4% | 32.8% | 54.6% | 64.7% | 59.4% | 50.1% | 35.6% | 40.3% |  |  | 50.2% |  |  | 65.9% | 
16 | COc1c(Cl)ccc2c(-c3nc4cc(Cl)c(F)cc4s3)cc(=O)oc12 | 82% | 5.31% (active) | 69.3% | 96% | 99.1% | 84.3% | 91.7% | -80.2% (active) | 111% | 37.7% | 96.3% | -88.8% (active) | 47.8% | 34.4% | 107% | -68% (active) | 44.3% |  |  | 
17 | COc1cc(-c2ccc3cc(OC)c(OC)c(OC)c3c2)cc(OC)c1OC | 42.8% | 32.6% | 49.1% | 85.4% | 69% | 49.5% | 68.1% | 62.8% | 61% |  | 92.9% | 35.5% | 79.8% | 42.5% | 77.3% | 55.2% |  | 65.7 | 85.7% | 
18 | CN1CCc2c(Sc3ccc(C(=O)NO)cc3)c3ccccc3n2C1 | 75.6% | 48.9% | 25.8% | 53.4% | 23.8% | 20.8% | 38.9% | 11.6% | 14.7% | 39.6% | 59.4% | 62.8% | 64.6% | 78.8% | 28.6% | 3.13% (active) | 6.7% (active) |  |  | 
